DNA Pol III inh – qHTS Assay for Inhibitors of DNA Polymerase III Holoenzyme System; 71,000 compounds, 0.25% hits; reconstituted DNA polymerase III holoenzyme replication, biochemical; Potency, µM (doses to about 57.1 µM), for inactives: top-dose activity change, negative = inhibition; also: potency is read from the fitted curve at half-maximal effect; % is scaled to controls: 0 for no effect and ±100 for the full control effect
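Reconstituted *E. coli* holoenzyme (0.35 nM Pol III, 1 nM beta, 154 nM SSB, 2 nM primase) was preincubated with compound for 15 min at RT. Synthesis on 1.4 nM ssM13Gori ran 35 min, then was stopped with PicoGreen/EDTA and read as dsDNA fluorescence.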
Hsp90 Hop PPI – qHTS Assay for Disrupters of an Hsp90 Co-Chaperone Interaction; Hsp90 C-terminal peptide / TPR2A (Hop) interaction, human; AlphaScreen TPR2A-His6 binding biotin-Hsp90 C-terminal peptide; Potency, µM (highest dose often 57 µM), inactives show at the highest dose activity change, negative = inhibition; 71,000 compounds, 0.44% hits; AID 595, 2007; active = well fitted curve in either direction with a large enough effect; inconclusive = small, poorly fitted or top-dose-only effect, or another doubt; also: potency is read from the fitted curve at half-maximal effect; % is scaled to controls: 0 for no effect and ±100 for the full control effect
Tau filament bind – qHTS Assay for Tau Filament Binding; Microtubule-associated protein tau (Homo sapiens), P10636; recombinant tau filaments, thioflavin S fluorescence, 15 h; filaments grown with octadecylsulfate alongside compound; Potency, µM (titrated, usually from 57.1 µM), inactives show at the highest dose activity change, negative = inhibition; 71,000 compounds, 2% hits;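 also: potency is read from the fitted curve at half-maximal effect; % is scaled to controls: 0 for no effect and ±100 for the full control effect; actives lower thioflavin S fluorescence by blocking filaments or displacing dye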
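His-tagged recombinant human tau (exons 2, 3, 10; 1 uM final) fibrillized with 30 uM sodium octadecylsulfate, 15 h at 37 C, in pH 7.4 HEPES buffer with 10 uM thioflavine S and 5 mM DTT. Reduced ThS fluorescence (450/510 nm) marks activity.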
YjeE inh – qHTS Assay for Inhibitors of YjeE; tRNA threonylcarbamoyladenosine biosynthesis protein TsaE (Escherichia coli (strain …; 71,000 compounds, 0.05% hits; Potency, µM; purified YjeE enzyme, qHTS inhibition assay
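Purified YjeE (10 uM) with BODIPY Texas Red-labeled ADP probe (2 uM); compounds pin-transferred, 15 min at room temperature. Binding inhibition read as decreased fluorescence polarization; ADP titration as control.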
ALOX15 inhib – qHTS Assay for Inhibitors of 15-hLO (15-human lipoxygenase); Polyunsaturated fatty acid lipoxygenase ALOX15 (Homo sapiens), P16050; purified 15hLO-1, xylenol orange hydroperoxide absorbance; Potency, µM (top dose mostly 57.1 µM), inactives show at the top dose activity change, negative = inhibition, most hits filed as inhibitors; 74,000 compounds, 1.4% hits; AID 887, 2007; also: potency is read from the fitted curve at half-maximal effect; % is scaled to controls: 0 for no effect and ±100 for the full control effect; nearly all actives have a fitted effect of over 55% in size
Target sequence (P16050 whole entry, looked up): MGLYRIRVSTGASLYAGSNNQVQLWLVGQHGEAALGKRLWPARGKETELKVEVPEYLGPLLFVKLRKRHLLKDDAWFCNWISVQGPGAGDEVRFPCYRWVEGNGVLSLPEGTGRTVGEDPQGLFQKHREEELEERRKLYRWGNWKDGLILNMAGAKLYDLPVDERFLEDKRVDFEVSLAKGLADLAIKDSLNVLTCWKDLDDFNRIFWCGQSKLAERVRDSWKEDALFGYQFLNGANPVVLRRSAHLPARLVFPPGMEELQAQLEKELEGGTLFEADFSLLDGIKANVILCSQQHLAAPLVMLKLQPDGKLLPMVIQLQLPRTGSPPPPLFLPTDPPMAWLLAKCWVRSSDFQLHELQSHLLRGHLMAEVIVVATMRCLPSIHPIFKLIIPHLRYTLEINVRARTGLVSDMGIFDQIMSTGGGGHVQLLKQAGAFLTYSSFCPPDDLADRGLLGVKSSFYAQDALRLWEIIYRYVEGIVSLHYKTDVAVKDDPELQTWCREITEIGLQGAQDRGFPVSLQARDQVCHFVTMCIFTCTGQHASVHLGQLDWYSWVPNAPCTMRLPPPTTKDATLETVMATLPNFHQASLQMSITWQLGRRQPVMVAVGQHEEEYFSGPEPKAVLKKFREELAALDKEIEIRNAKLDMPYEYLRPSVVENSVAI
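Hydroperoxide formed from arachidonic acid (50 uM) by purified human 15hLO-1 (40 nM) oxidizes ferrous iron, and the ferric-xylenol orange complex is read at 573 versus 405 nm. Compounds were preincubated 15 min; reaction ran 6 min at room temperature.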
* hit, by the source's call; i = inactive; ? = inconclusive; nt = not tested or not shown; ! = repeats disagree; [ ] = another dose, or the depositor's remark. An excerpt weighted towards active compounds, which were near 3.3% of everything screened. Unless noted, calls follow the shape of the dose curve; as a rule, active = well fitted curve in the direction sought with a large enough effect; inconclusive = small, poorly fitted or top-dose-only effect, or another doubt; inactive = no such curve, though single readings can be large; an effect the other way counts as inactive or inconclusive.

SMILES	DNA Pol III inh	Hsp90 Hop PPI	Tau filament bind	YjeE inh	ALOX15 inhib
N#C/C(=C\c1c[nH]c2ccccc12)C(=O)c1ccc(O)c(O)c1	-6%	?	-2%	i	0.25µM*
O=C(O)c1ccncc1.O=C(O)c1ccncc1.[Cl][Pt]([Cl])([Cl])[Cl]	1%[11.4 µM]	-1%[11 µM]	3%[11.4 µM]	i	nt
N#CC(C(=O)NCCc1ccccc1)c1nc2ccccc2nc1N1CCOCC1 (stereo not drawn)	0%	2%	2.5µM*	i	-7%
CC(=O)OC[C@@H]1O[C@H](CCON=C(C)C)C=C[C@@H]1OC(C)=O	nt	nt	nt	nt	6%[11.4 µM]
COc1ccccc1-c1cc(C(=O)N2CCN(c3ccccc3OC)CC2)no1	-6%	-2%	0%	i	-7%
O=C(O)[C@@H]1CCCN1Cc1ccc2c(c1)OCO2	-16%[11.4 µM]	-2%[11 µM]	5%[11.4 µM]	i	-12%[11.4 µM]
O=c1cc(C(F)F)oc2c1ccc1ccccc12	-6%	0%	-13%	i	13µM*
CC1CCC2C(=O)OC(CN=[N+]=[N-])CN2C1c1ccc(Br)cc1 (stereo not drawn)	nt	nt	nt	nt	5%[11.4 µM]
CCCCCCCCCCCCC/C=C\[C@@H](O)[C@@H](N)CO	-3%	3%	32µM*	i	40%
Cc1nn(-c2nc3ccccc3s2)c(C)c1Oc1ccccc1O	15%	-3%	128%	i	16µM*
CN(Cc1ccco1)c1nc(-c2ccccc2Cl)nc2ccccc12	-2%	8%	-2%	i	3%
COc1cccc(Nc2ncc3nc(C)c(=O)n(CCC#N)c3n2)c1	-4%	-5%	25µM*	i	2%
CC(=O)Nc1ccccc1-c1ccc(C)o1	-2%	-4%	3%	i	3%
O=c1oc(-c2ccco2)nc2ccccc12	-7%	-5%	42%	i	-6%
C=CCSC1=NC(N)=C(C#N)C2(CCCCC2)C1C(N)=O (stereo not drawn)	1%	-1%	-16%	i	10%
COc1cc(S(=O)(=O)Nc2ccccc2C)ccc1Cl	-4%	-4%	13µM*	i	-25%
CCN1C(C)=C(C(=O)OC)C(c2ccccc2)N2C(=O)[C@@]3(C(=O)OC)O[C@@]12C1C(=O)N(C)C(=O)C13 (stereo partly drawn)	nt	nt	nt	nt	21%[11.4 µM]
COc1ccccc1N1CCN(C(=O)c2ccc3nc(-c4ccco4)c(-c4ccco4)nc3c2)CC1	-5%	-19%	3.2µM*	i	20µM*
CCCCCc1c(C)nc(NCc2ccccc2)[nH]c1=O	-1%	-3%	32µM*	i	-12%
Cc1cccn2c(=O)c3cc(C(=O)NC(C)C)c(=N)n(Cc4ccncc4)c3nc12	-6%	-5%	35%	i	-2%
CC(=O)C1=C(C)NC(SCC(=O)c2ccc(C)cc2)=C(C#N)C1c1ccco1 (stereo not drawn)	1%	15%	217%	i	13µM*
CCCC1C(C(=O)OCC)=C(C)NC(C)=C1C(=O)OCC	nt	nt	nt	nt	-3%
CC(=O)C(C(C)=O)c1c(Cl)c(O)c(O)c2c(C(=O)c3ccccc3)coc12	-6%	-27%	25µM*	i	2.5µM*
N#CCCN1CCN(C(=S)c2ccc(-c3ccc(Cl)cc3)o2)CC1	-5%	?	25µM*	i	-21%
CCCn1cnc2c(c1=O)c1nc3ccccc3nc1n2CCC1=CCCCC1	-5%	0%	-15%	i	-2%
COc1cc(C2NC(=O)NC(c3ccccc3)=C2C(C)=O)ccc1OCC(=O)O (stereo not drawn)	-4%	18%	47%	i	7.9µM*
O=C(NCCCN1CCOCC1)c1ccc(Cc2nc3ccccc3[nH]2)cc1	nt	nt	nt	nt	-1%
CCOc1ccc(NS(=O)(=O)c2ccc3[nH]cc(C(=O)NC(C)CC)c(=O)c3c2)cc1 (stereo not drawn)	-10%	-4%	3%	i	25µM*
COc1cc(C(=O)Nc2cc(C)ccn2)cc(OC)c1OC	0%	-1%	-5%	i	1%
N#Cc1c(N)nc2c(c1-c1ccc3c(c1)OCO3)CCCCCC2	3%	0%	9%	i	-2%

Source: PubChem BioAssay
